# Experimental data reported in PubChem BioAssay (NCI).
# The panel holds about 79,000 compounds, 15% with a hit somewhere; the sample as a whole holds those more often. Unmarked numbers belong to inactive results. Activity calls are given as the source filed them. Cut-off read from the data, not from the text of the source: active = growth inhibition above about 70%; inactive = the rest.
# Columns and labels:
# [1] = NCI Yeast Anticancer Drug Screen. Data for the rad52 strain (AID 147);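 note: 0% = growth of vehicle-treated control cultures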; conditions: S. cerevisiae rad52 mutant growth inhibition, active compounds read high
# Outline: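 Genetically altered yeast (DNA damage repair defect) treated with compound; inhibition calculated relative to vehicle.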
# [2] = NCI Yeast Anticancer Drug Screen. Data for the wt1 strain (AID 149);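 note: 0% = growth of vehicle-treated wt1 cultures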; conditions: S. cerevisiae wt1 strain (SPY 50644) growth inhibition, active compounds read high
# Outline: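 Compounds are added to wt1 yeast cultures. Growth is then measured. Inhibition is expressed relative to vehicle-treated controls.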
# [3] = NCI Yeast Anticancer Drug Screen. Data for the rad50EPP+ strain (AID 151);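 note: 0% = growth of vehicle-treated control cultures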; conditions: S. cerevisiae rad50 mutant strain, active compounds read high
# Outline: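 Strain rad50EPP+; compound exposure; % growth inhibition vs vehicle.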
# [4] = NCI Yeast Anticancer Drug Screen. Data for the mgt1 strain (AID 153); conditions: S. cerevisiae mgt1 mutant growth inhibition, active compounds read high
# Outline: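 Read-out: yeast growth inhibition vs vehicle control. Strain mgt1, drawn from a panel altered in DNA damage repair or cell cycle control.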
# [5] = NCI Yeast Anticancer Drug Screen. Data for the rad50 strain (AID 155);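 note: 0% = growth of vehicle-only cultures of the same strain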; conditions: S. cerevisiae rad50 strain growth inhibition, active compounds read high
# Outline: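 Inhibition values express reduced yeast growth in compound-treated cultures relative to vehicle-treated controls.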
# [6] = NCI Yeast Anticancer Drug Screen. Data for the mec2-1 strain (AID 157); conditions: S. cerevisiae mec2-1 strain, active compounds read high
# Outline: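 Cells of the genetically defined mec2-1 yeast strain are incubated with test compound. Inhibition of growth is calculated against vehicle-treated controls.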
# [7] = NCI Yeast Anticancer Drug Screen. Data for the sgs1 mgt1 strain (AID 161);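 note: 0% = growth of cultures given vehicle only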; conditions: S. cerevisiae sgs1 mgt1 strain, active compounds read high
# Outline: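 Mutant yeast exposed to compound; growth scored against vehicle-only wells.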
# [8] = NCI Yeast Anticancer Drug Screen. Data for the CLN2oe strain (AID 163);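 note: 0% = growth of vehicle-only control cultures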; conditions: S. cerevisiae CLN2oe strain, active compounds read high
# Outline: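 Strain altered in cell-cycle control, incubated with compound; growth compared to solvent-treated controls.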
# [9] = NCI Yeast Anticancer Drug Screen. Data for the cln2 rad14 strain (AID 165);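 note: 0% = growth equal to vehicle treated cultures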; conditions: S. cerevisiae cln2 rad14 strain, active compounds read high
# Outline: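 The screen exposed genetically defined yeast (cln2 rad14) to test compounds and scored growth inhibition relative to vehicle-treated controls.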
# [10] = NCI Yeast Anticancer Drug Screen. Data for the bub3 strain (AID 167); conditions: S. cerevisiae bub3 mutant strain, active compounds read high
# Outline: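 Steps: expose the mutant yeast strain to compound; grow alongside vehicle-treated cultures; measure growth; express inhibition against the vehicle cultures.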
# [11] = NCI Yeast Anticancer Drug Screen. Data for the wt2 strain (AID 169);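 note: 0% = growth of vehicle-treated yeast cultures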; conditions: S. cerevisiae wt2 strain growth inhibition, active compounds read high
# Outline: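 Steps: yeast strain treated with compound; growth recorded; inhibition calculated relative to cultures given vehicle alone.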
# [12] = NCI Yeast Anticancer Drug Screen. Data for the mlh1 strain (AID 171);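 note: 0% = growth of vehicle-treated control cultures of the same strain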; conditions: S. cerevisiae mlh1 strain growth inhibition, active compounds read high
# Outline: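 Yeast screen: mutant strain plus compound, growth scored against vehicle control wells.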
# [13] = NCI Yeast Anticancer Drug Screen. Data for the sgs1 strain (AID 173);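 note: 0% = growth of vehicle-only control cultures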; conditions: S. cerevisiae sgs1 mutant, active compounds read high
# Outline: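 Inhibition of yeast growth served as the measure. The mutant strain was treated with each compound, and growth was normalised to cultures receiving vehicle alone.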
# [14] = NCI Yeast Anticancer Drug Screen. Data for the mlh1 rad18 strain (AID 175); conditions: S. cerevisiae mlh1 rad18 strain growth inhibition, active compounds read high
# Outline: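 Compound-treated yeast growth, normalised to vehicle controls. Strain bears defined DNA repair mutations.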
# [15] = NCI Yeast Anticancer Drug Screen. Data for the rad18 strain (AID 177); conditions: S. cerevisiae rad18 mutant growth inhibition, active compounds read high
# Outline: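 Inhibition values reflect reduced yeast growth compared with vehicle-treated controls, using a strain engineered with a DNA damage repair defect.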
# [16] = NCI Yeast Anticancer Drug Screen. Data for the rad14 strain (AID 159);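 note: 0% = growth of vehicle-treated control cultures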; conditions: S. cerevisiae rad14 strain growth inhibition, active compounds read high
# Outline: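 A mutant yeast strain defective in DNA damage repair is treated with compound; inhibition of its growth is scored against untreated, vehicle-exposed cultures.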
# [17] = at 5.0 µM (retest, dose inferred, filed as 0.5)
# [18] = at 50.0 µM (retest, dose inferred, filed as 5.0)
smiles,measurement,setting,value
CC1CCC2(C(=O)O)CCC3(C)C(=CCC4C5(C)CC(O)C(O)C(C)(CO)C5C(O)CC43C)C2C1C (stereo not given),growth inhibition,[1]; at 1.2 µM,-23%
same,growth inhibition,[1]; at 3.7 µM,-25%
same,growth inhibition,[1]; at 11.0 µM,-28%
same,growth inhibition,[1]; at 33.0 µM,-15%
same,growth inhibition,[1]; at 100.0 µM,81% (active)
same,growth inhibition,[2]; at 1.2 µM,-17%
same,growth inhibition,[2]; at 3.7 µM,-20%
same,growth inhibition,[2]; at 11.0 µM,-17%
same,growth inhibition,[2]; at 33.0 µM,-3%
same,growth inhibition,[2]; at 100.0 µM,80% (active)
same,growth inhibition,[3]; at 1.2 µM,0%
same,growth inhibition,[3]; at 3.7 µM,-7%
same,growth inhibition,[3]; at 11.0 µM,-2%
same,growth inhibition,[3]; at 33.0 µM,3%
same,growth inhibition,[3]; at 100.0 µM,33%
same,growth inhibition,[4]; at 1.2 µM,-34%
same,growth inhibition,[4]; at 3.7 µM,-34%
same,growth inhibition,[4]; at 11.0 µM,-32%
same,growth inhibition,[4]; at 33.0 µM,-36%
same,growth inhibition,[4]; at 100.0 µM,47%
same,growth inhibition,[5]; at 1.2 µM,13%
same,growth inhibition,[5]; at 3.7 µM,-20%
same,growth inhibition,[5]; [17],54%
same,growth inhibition,[5]; at 11.0 µM,-20%
same,growth inhibition,[5]; at 33.0 µM,-28%
same,growth inhibition,[5]; [18],88% (active)
same,growth inhibition,[5]; at 50.0 µM,76.9% (active)
same,growth inhibition,[5]; at 100.0 µM,63%
same,growth inhibition,[6]; at 1.2 µM,-15%
same,growth inhibition,[6]; at 3.7 µM,-6%
same,growth inhibition,[6]; [17],-1%
same,growth inhibition,[6]; at 11.0 µM,-17%
same,growth inhibition,[6]; at 33.0 µM,-15%
same,growth inhibition,[6]; [18],90% (active)
same,growth inhibition,[6]; at 50.0 µM,82.3% (active)
same,growth inhibition,[6]; at 100.0 µM,75% (active)
same,growth inhibition,[7]; [17],16%
same,growth inhibition,[7]; [18],70% (active)
same,growth inhibition,[7]; at 50.0 µM,78.7% (active)
same,growth inhibition,[8]; at 1.2 µM,-6%
same,growth inhibition,[8]; at 3.7 µM,-4%
same,growth inhibition,[8]; at 11.0 µM,3%
same,growth inhibition,[8]; at 33.0 µM,7%
same,growth inhibition,[8]; at 100.0 µM,78% (active)
same,growth inhibition,[9]; [17],20%
same,growth inhibition,[9]; [18],77% (active)
same,growth inhibition,[9]; at 50.0 µM,39.1%
same,growth inhibition,[10]; at 1.2 µM,-5%
same,growth inhibition,[10]; at 3.7 µM,-2%
same,growth inhibition,[10]; [17],16%
same,growth inhibition,[10]; at 11.0 µM,-1%
same,growth inhibition,[10]; at 33.0 µM,13%
same,growth inhibition,[10]; [18],93% (active)
same,growth inhibition,[10]; at 50.0 µM,88.9% (active)
same,growth inhibition,[10]; at 100.0 µM,95% (active)
same,growth inhibition,[11]; at 1.2 µM,-2%
same,growth inhibition,[11]; at 3.7 µM,-2%
same,growth inhibition,[11]; at 11.0 µM,-1%
same,growth inhibition,[11]; at 33.0 µM,21%
same,growth inhibition,[11]; at 100.0 µM,96% (active)
same,growth inhibition,[12]; at 1.2 µM,-29%
same,growth inhibition,[12]; at 3.7 µM,-8%
same,growth inhibition,[12]; at 11.0 µM,-20%
same,growth inhibition,[12]; at 33.0 µM,-2%
same,growth inhibition,[12]; at 100.0 µM,95% (active)
same,growth inhibition,[13]; at 1.2 µM,-4%
same,growth inhibition,[13]; at 3.7 µM,9%
same,growth inhibition,[13]; at 11.0 µM,-10%
same,growth inhibition,[13]; at 33.0 µM,-17%
same,growth inhibition,[13]; at 100.0 µM,95% (active)
same,growth inhibition,[14]; [17],41%
same,growth inhibition,[14]; [18],78% (active)
same,growth inhibition,[14]; at 50.0 µM,58.7%
same,growth inhibition,[15]; at 1.2 µM,-43%
same,growth inhibition,[15]; at 3.7 µM,-47%
same,growth inhibition,[15]; at 11.0 µM,-42%
same,growth inhibition,[15]; at 33.0 µM,-61%
same,growth inhibition,[15]; at 100.0 µM,87% (active)
O=C(O)c1cccc2cccc(-c3c4ccc(=O)cc-4oc4cc(O)ccc34)c12,growth inhibition,[1]; at 1.2 µM,8%
same,growth inhibition,[1]; at 3.7 µM,33%
same,growth inhibition,[1]; at 11.0 µM,79% (active)
same,growth inhibition,[1]; at 33.0 µM,78% (active)
same,growth inhibition,[1]; at 100.0 µM,94% (active)
same,growth inhibition,[2]; at 1.2 µM,-5%
same,growth inhibition,[2]; at 3.7 µM,5%
same,growth inhibition,[2]; at 11.0 µM,54%
same,growth inhibition,[2]; at 33.0 µM,69%
same,growth inhibition,[2]; at 100.0 µM,94% (active)
same,growth inhibition,[3]; at 1.2 µM,10%
same,growth inhibition,[3]; at 3.7 µM,29%
same,growth inhibition,[3]; at 11.0 µM,70% (active)
same,growth inhibition,[3]; at 33.0 µM,73% (active)
same,growth inhibition,[3]; at 100.0 µM,93% (active)
same,growth inhibition,[4]; at 1.2 µM,20%
same,growth inhibition,[4]; at 3.7 µM,41%
same,growth inhibition,[4]; at 11.0 µM,79% (active)
same,growth inhibition,[4]; at 33.0 µM,88% (active)
same,growth inhibition,[4]; at 100.0 µM,96% (active)
same,growth inhibition,[5]; at 1.2 µM,29%
same,growth inhibition,[5]; at 3.7 µM,56%
same,growth inhibition,[5]; [17],29%
same,growth inhibition,[5]; at 11.0 µM,82% (active)
same,growth inhibition,[5]; at 33.0 µM,79% (active)
same,growth inhibition,[5]; [18],97% (active)
same,growth inhibition,[5]; at 50.0 µM,90.5% (active)
same,growth inhibition,[5]; at 100.0 µM,92% (active)
same,growth inhibition,[6]; at 1.2 µM,18%
same,growth inhibition,[6]; at 3.7 µM,24%
same,growth inhibition,[6]; [17],53%
same,growth inhibition,[6]; at 11.0 µM,85% (active)
same,growth inhibition,[6]; at 33.0 µM,85% (active)
same,growth inhibition,[6]; [18],94% (active)
same,growth inhibition,[6]; at 50.0 µM,91.5% (active)
same,growth inhibition,[6]; at 100.0 µM,93% (active)
same,growth inhibition,[16]; at 1.2 µM,10%
same,growth inhibition,[16]; at 3.7 µM,13%
same,growth inhibition,[16]; at 11.0 µM,55%
same,growth inhibition,[16]; at 33.0 µM,74% (active)
same,growth inhibition,[16]; at 100.0 µM,93% (active)
same,growth inhibition,[7]; [17],1%
same,growth inhibition,[7]; [18],95% (active)
same,growth inhibition,[8]; at 1.2 µM,16%
same,growth inhibition,[8]; at 3.7 µM,9%
same,growth inhibition,[8]; at 11.0 µM,70% (active)
same,growth inhibition,[8]; at 33.0 µM,81% (active)
same,growth inhibition,[8]; at 100.0 µM,90% (active)
same,growth inhibition,[9]; [17],61%
same,growth inhibition,[9]; [18],95% (active)
same,growth inhibition,[10]; at 1.2 µM,34%
same,growth inhibition,[10]; at 3.7 µM,69%
same,growth inhibition,[10]; [17],72% (active)
same,growth inhibition,[10]; at 11.0 µM,91% (active)
same,growth inhibition,[10]; at 33.0 µM,93% (active)
same,growth inhibition,[10]; [18],94% (active)
same,growth inhibition,[10]; at 100.0 µM,92% (active)
same,growth inhibition,[11]; at 1.2 µM,17%
same,growth inhibition,[11]; at 3.7 µM,26%
same,growth inhibition,[11]; at 11.0 µM,48%
same,growth inhibition,[11]; at 33.0 µM,85% (active)
same,growth inhibition,[11]; at 100.0 µM,96% (active)
same,growth inhibition,[12]; at 1.2 µM,7%
same,growth inhibition,[12]; at 3.7 µM,18%
same,growth inhibition,[12]; at 11.0 µM,63%
same,growth inhibition,[12]; at 33.0 µM,87% (active)
same,growth inhibition,[12]; at 100.0 µM,91% (active)
same,growth inhibition,[15]; at 1.2 µM,18%
same,growth inhibition,[15]; at 3.7 µM,23%
same,growth inhibition,[15]; at 11.0 µM,71% (active)
same,growth inhibition,[15]; at 33.0 µM,79% (active)
same,growth inhibition,[15]; at 100.0 µM,94% (active)
